VDR inhibitor: Inhibitors of the vitamin D receptor (VDR): qHTS. Vitamin D3 receptor (Homo sapiens), P11473. VDR-SRC2-3 peptide fluorescence polarization, 2 h. Potency, µM, for the others: max response, negative = inhibition, most hits filed as inhibitors. 400,000 tested, 0.93% active. AID 504847, 2011
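VDR–SRC2-3 interaction, FP format. Cmpds 23 nl via pintool, brief spin, 2 h ambient incubation.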
DT40 TDP1 CPT: qHTS for Inhibitors of human tyrosyl-DNA phosphodiesterase 1 (TDP1): qHTS in cells in presence of CPT; Potency, µM (top dose mostly 46.2 µM), inactives show at the top dose activity change, negative = growth inhibition, most hits filed as inhibitors; chicken DT40 Tdp1-/-;hTDP1 cells + 20 nM CPT, ATP luminescence, 48 h; 420,000 tested, 12% active; note: nearly all actives have a fitted effect of over 55% in size
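Cell growth measured by CellTiter-Glo luminescence after a minimum 48 h, 37 C compound exposure with 20 nM CPT in Tdp1-knockout DT40 cells stably expressing hTDP1, seeded 400/well; qHTS titration format.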
DT40 TDP1 no CPT: qHTS for Inhibitors of human tyrosyl-DNA phosphodiesterase 1 (TDP1): qHTS in cells in absence of CPT | DT40 Tdp1-/- hTDP1 cells, no CPT, ATP luminescence, 48 h | Potency, µM (series often up to 46.2 µM), without a hit: top-dose activity change, negative = growth inhibition, hits mostly inhibitors | 420,000 tested, 15% active | AID 686978, 2013; note: nearly all actives have a fitted effect of over 55% in size
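Seeded 400 DT40-hTDP1 cells/well (vehicle DMSO, no 20 nM CPT); pinned compounds; ≥48 hr at 37 °C; CellTiter-Glo luminescence as viability measure.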
GCN5L2 inh: qHTS Assay for Inhibitors of GCN5L2; Histone acetyltransferase KAT2A (Homo sapiens), Q92830; GCN5L2 HAT assay, ThioGlo1 CoA-SH fluorescence; Potency, µM (titrated, usually from 58.9 µM), for inactives: top-dose activity change, negative = inhibition, hits mostly inhibitors; 390,000 tested, 0.21% active
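Compounds, pin-transferred from DMSO stocks, meet 20nM GCN5L2 for 15 min before the reaction begins with H3(1-25) peptide (75uM) and acetyl-CoA (70uM). Thiol-reactive ThioGlo1 reports CoA release over 20 min at room temperature.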
PLK1 PBD block: qHTS for Inhibitors of PLK1-PDB (polo-like kinase 1 - polo-box domain): Primary Screen; Serine/threonine-protein kinase PLK1 (Homo sapiens), P53350; Plk1 PBD binding of FITC phosphopeptide, fluorescence polarization; Potency, µM, for inactives: max response, negative = inhibition, actives largely listed as inhibitors; 360,000 tested, 2.8% active; note: series mostly up to about 57 µM; nearly all actives have a fitted effect of over 65% in size
TDP1 inh: qHTS Assay for Inhibitors of Tyrosyl-DNA Phosphodiesterase (TDP1) | AID 485290, 2010 | Potency, µM (top dose mostly 130 µM), for the others: at the top dose activity change, negative = inhibition, actives largely listed as inhibitors | Tyrosyl-DNA phosphodiesterase 1 (Homo sapiens), Q9NUW8 | recombinant TDP1, AlphaScreen DNA substrate cleavage | 350,000 tested, 0.28% active; note: nearly all actives have a fitted effect of over 40% in size
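Recombinant human Tdp1 (E. coli-expressed, 1 nM final) preincubated with compounds 15 min at room temperature, then 5'-biotin/3'-phosphotyrosine-FITC DNA substrate (15 nM final) added for 5 min. AlphaScreen beads (10 ug/ml final) added 10 min; cleavage lowers signal.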
* = called active by the depositor; u = inconclusive; x = no result given. Only some compounds are listed: those with a hit (about 18% of all), similar ones and a draw of the others. Calls come from the whole dose curve; as a rule, active = well fitted curve in the direction sought with a large enough effect; inconclusive = small, poorly fitted or top-dose-only effect, or another doubt; inactive = no such curve, though single readings can be large; an effect the other way counts as inactive or inconclusive. % is set by controls: 0 for no effect and ±100 for the full control effect; potency is the fitted concentration of half-maximal effect.

SMILES	VDR inhibitor	DT40 TDP1 CPT	DT40 TDP1 no CPT	GCN5L2 inh	PLK1 PBD block	TDP1 inh
COc1cc(/C=N/Nc2nc3ccccc3[nH]2)ccc1O	-7.0%	6.51µM*	4.61µM*	-2.7%	-4.2%	5.3%
Cc1c(C(=O)O)sc2nc3n(c(=O)c12)CCCCC3	-12.4%	2.6%	-3.1%	x	2.6%	1.0%
Cc1cccc(-c2cc(C(=O)N3CCCc4ccccc43)c3ccccc3n2)c1	-14.7%	23.1µM*	u	0.2%	-1.8%	2.7%
COC(=O)[C@@]12CCCN1[C@H](c1ccc(-c3ccc(Cl)c(Cl)c3)cc1)[C@H]1C(=O)N(C)C(=O)[C@H]12	-11.2%	u	11.6µM*	-3.3%	6.6%	3.7%
CCOC(=O)N1CCN(C(=O)CSCC(=O)N=c2sc3cc(OC)ccc3n2C)CC1	u	u	u	x	26.7µM*	x
CCC1(C2CCN(Cc3ccoc3)CC2)NC(=O)N(CC2COc3ccccc3O2)C1=O (stereo not drawn)	x	-12.4%	-23.8%	x	x	x
Cc1ccc(S(=O)(=O)Nc2ccccc2N=Cc2ccc([N+](=O)[O-])cc2[N+](=O)[O-])cc1	u	25.9µM*	18.4µM*	x	2.7%	x
COc1ccc(-n2c(N)c(C(=O)NCc3ccco3)sc2=S)cc1	-6.1%	-13.4%	-1.6%	-7.5%	-1.7%	-1.5%
Cn1c(=O)cc(SCC(=O)NCc2ccc(F)cc2)c2ccccc21	6.0%	u	11.6µM*	-2.5%	-7.6%	-1.1%
Cc1nc(N2CCC(C)CC2)c2c(C)c(C(=O)Nc3ccc4c(c3)OCCO4)sc2n1	-16.7%	u	u	-16.7%	3.2%	0.4%
